Records with an inconclusive call do not appear. Activity calls are given as the source filed them. How the source made its calls: active means hit-call score of the fitted dose curve at least 0.9, where 1 is the maximum; inconclusive means response in the unintended direction; inactive means score below 0.9.
Columns and labels:
[1] = TOX21_p53_BLA_p2_viability: Viability Assessment in the Tox21 HCT-116 p53 Agonism Beta-lactamase Assay, Phase 2 (AID 2283591);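 further: actives lower the ATP signal meaning cytotoxicity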
Method in brief: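 HCT116 p53-bla cells, 4000/well, dosed after 5 h plating (217-fold dilution of DMSO stocks) and incubated 16 h at 37C. Viability taken as cellular ATP by CellTiter-Glo luminescence after 30 min RT; signal loss marks cytotoxicity.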

[2] = biological target: Cellular tumor antigen p53 (Homo sapiens) (UniProt P04637); experiment: TOX21_p53_BLA_p2_ratio: Tox21 HCT-116 p53 Agonism Beta-lactamase Assay, Ratio, Phase 2 (AID 2283592)
Method in brief: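 An inducible beta-lactamase reporter in HCT116 cells signals p53 pathway activation. After 16 h chemical exposure at 37C, cells load CCF4-AM substrate for 2 h at room temperature; activity is the cleaved/uncleaved emission ratio relative to DMSO.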

[3] = TOX21_p53_BLA_p3_viability: Viability Assessment in the Tox21 HCT-116 p53 Agonism Beta-lactamase Assay, Phase 3 (AID 2283593);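 further: cells exposed to compound for 16 h before reading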
Method in brief: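 HCT116 cells, 4000/well, dosed 5 h after plating by pin transfer (217-fold dilution from DMSO stock) and incubated 16 h at 37C, 5% CO2. Viability read as ATP luminescence with CellTiter-Glo after 30 min at room temperature.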

[4] = biological target: Cellular tumor antigen p53 (Homo sapiens) (UniProt P04637); experiment: TOX21_p53_BLA_p3_ratio: Tox21 HCT-116 p53 Agonism Beta-lactamase Assay, Ratio, Phase 3 (AID 2283596)
Method in brief: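 HCT116 p53-bla cells (4000/well) given compound in DMSO (217-fold dilution) after 5 h, incubated 16 h at 37C. CCF4-AM substrate 2 h at room temperature; 460/530 nm emission ratio, gain fitted against DMSO.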

[5] = TOX21_p53_BLA_p4_viability: Viability Assessment in the Tox21 HCT-116 p53 Agonism Beta-lactamase Assay, Phase 4 (AID 2283597);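 further: hits lower the luminescence signal meaning cytotoxicity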
Method in brief: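 Compound exposure of HCT116 cells lasts 16 h at 37C, 5% CO2, with DMSO stocks diluted 217-fold. Cellular ATP is then quantified by CellTiter-Glo luminescence after 30 min at room temperature.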

[6] = biological target: Cellular tumor antigen p53 (Homo sapiens) (UniProt P04637); experiment: TOX21_p53_BLA_p5_ratio: Tox21 HCT-116 p53 Agonism Beta-lactamase Assay, Ratio, Phase 5 (AID 2283599)
Method in brief: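 HCT-116 p53-bla cells (4000/well) plated 5 h, dosed with compound (217-fold DMSO dilution) for 16 h at 37 C; CCF4-AM substrate 2 h at room temperature. Activity is the 460/530 nm emission ratio (405 nm excitation), fitted in gain-of-signal direction versus DMSO.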

[7] = biological target: Cellular tumor antigen p53 (Homo sapiens) (UniProt P04637); experiment: TOX21_p53_BLA_p4_ratio: Tox21 HCT-116 p53 Agonism Beta-lactamase Assay, Ratio, Phase 4 (AID 2283601)
Method in brief: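 HCT-116 p53 beta-lactamase reporter cells (4000/well) preincubated 5 h, then compound (217-fold dilution of DMSO stock) for 16 h at 37C. CCF4-AM substrate added 2 h at room temperature; 460/530 nm emission ratio fitted upward versus DMSO.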

Sequence of Cellular tumor antigen p53 (Homo sapiens) (P04637 whole entry, looked up): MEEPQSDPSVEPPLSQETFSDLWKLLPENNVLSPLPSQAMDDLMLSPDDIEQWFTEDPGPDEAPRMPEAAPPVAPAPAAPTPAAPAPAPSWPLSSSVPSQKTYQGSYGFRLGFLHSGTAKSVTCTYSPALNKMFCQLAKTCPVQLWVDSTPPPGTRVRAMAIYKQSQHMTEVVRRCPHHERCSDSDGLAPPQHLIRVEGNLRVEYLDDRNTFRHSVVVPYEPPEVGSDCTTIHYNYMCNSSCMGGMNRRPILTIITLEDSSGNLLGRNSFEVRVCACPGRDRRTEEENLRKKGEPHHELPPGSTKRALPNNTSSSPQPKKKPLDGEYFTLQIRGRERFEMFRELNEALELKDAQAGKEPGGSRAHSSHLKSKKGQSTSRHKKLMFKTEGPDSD

Row | Structure (SMILES) | outcome [1] | outcome [2] | outcome [3] | outcome [4] | outcome [5] | outcome [6] | outcome [7] | AC50 [2] | AC50 [6] | AC50 [7]
1 | OC[C@@H](O)[C@H](O)[C@H](O)[C@@H](O)CO | inactive | inactive | inactive | inactive | inactive | inactive | inactive | – | – | –
2 | CC(CN1CC(=O)NC(=O)C1)N1CC(=O)NC(=O)C1 (stereo not given) | inactive | – | inactive | inactive | inactive | – | – | 8.6 µM (active) | 8.51 µM (active) | 8.89 µM (active)
3 | Cc1ncc(C[n+]2csc(CCOP(=O)(O)OP(=O)(O)O)c2C)c(N)n1 | inactive | inactive | inactive | inactive | inactive | inactive | inactive | – | – | –
4 | O=C(CO)[C@@H](O)[C@H](O)[C@@H](O)C(=O)O | inactive | inactive | inactive | inactive | inactive | inactive | inactive | – | – | –
5 | C[C@@H]1CCC[C@H](C)N1 | inactive | inactive | inactive | inactive | inactive | inactive | inactive | – | – | –
